This is part of a sample that, as a whole, favours compounds with a hit. Of some 79,000 tested, about 15% had one in any assay. Calls of active or inactive are those of the source. Rule as the data show it: active = growth inhibition above about 70%; inactive = the rest.
Experiment: NCI Yeast Anticancer Drug Screen. Data for the sgs1 mgt1 strain (AID 161);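 also: 0% = growth of cultures given vehicle only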
Conditions: S. cerevisiae sgs1 mgt1 strain, at 5.0 µM (retest, dose inferred, filed as 0.5), stronger effect = higher value
In short: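 Genetically altered yeast, compound exposure, growth inhibition relative to vehicle.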

SMILES | growth inhibition
CC(OC(=O)Nc1cccc(Cl)c1)c1ccccc1 (centres undefined) | 12% (inactive)
O=C(O)/C=C/c1c2ccccc2cc2ccccc12 | 27% (inactive)
Cc1c[nH]c2c(O)cc3c(c12)[C@H](CCl)CN3C(=O)c1cc2cc(NC(=O)Nc3ccc4[nH]c(C(=O)N5C[C@@H](CCl)c6c5cc(O)c5[nH]cc(C)c65)cc4c3)ccc2[nH]1 | 33% (inactive)
Cc1ccc(S(=O)(=O)OC(C=O)C(O)C(O)COC(c2ccccc2)(c2ccccc2)c2ccccc2)cc1 (centres undefined) | 95% (active)
COc1cc2c(cc1C(C)C)CCC1C(C)(C#N)CCCC21C (centres undefined) | -11% (inactive)
Fc1ccc(NC(=S)SCc2ccc(Cl)c(Cl)c2)c(F)c1 | 6% (inactive)
COC(=O)/C=C(\NC1CC(OC2C[C@](O)(C(C)=O)Cc3c(O)c4c(c(O)c32)C(=O)c2c(OC)cccc2C4=O)OC(C)C1O)C(=O)OC (some centres undefined) | -3% (inactive)
O=C1CSC(=S)N1c1ccc(F)cc1F | 10% (inactive)
CS(=O)(=O)OCCN(CCOS(C)(=O)=O)c1ccc(C=Nc2ccc3ccccc3c2)c(Cl)c1 | 3% (inactive)
CN(C)C(=O)Nc1ccc(Cc2ccc(NC(=O)N(C)C)cc2)cc1 | -13% (inactive)
O=c1c(Cl)c(Cl)c(=O)c2sc3cc(Cl)ccc3[nH]c1=2 | -3% (inactive)
O=S(=O)(O)C(O)c1ccc2ccc3cccc4ccc1c2c34 (centres undefined) | 4% (inactive)
N#Cc1cc([N+](=O)[O-])ccc1NC(=O)/C(=N/N)C(C(=O)c1ccc(Cl)c(Cl)c1)C1OC(=O)c2ccccc21 (centres undefined) | 18% (inactive)
O=C(Nc1ccc(Cl)c(Cl)c1Cl)Oc1c(Cl)c(Cl)c(Cl)c(Cl)c1Cl | 43% (inactive)
O=[N+]([O-])c1cc(Cl)cc2c1nc(NCCO)c1ccccc12 | 63% (inactive)
CCNc1nc(C(F)(F)F)nc2nc[nH]c12 | -22% (inactive)
CC1CCN(CCOC(=O)C(c2ccccc2)C2C=CCCC2)C1 (centres undefined) | 8% (inactive)
CCOC(=O)c1c(N)sc2c1CCCCC2 | -63% (inactive)
CC(C(O)Cc1ccccc1)N(C)N=Nc1ccc([N+](=O)[O-])cc1 (centres undefined) | 24% (inactive)
O=[N+]([O-])c1ccc(/C=c2\sc3scc(-c4ccc([N+](=O)[O-])cc4)[n+]3\c2=C/c2ccc([N+](=O)[O-])cc2)cc1 | 88% (active)
Oc1cc(C(c2ccccc2)c2ccccc2)c2ccccc2c1O | 20% (inactive)
CC1=CC2OC3CC4OC(=O)/C=C/C=C/C(C(C)O)OCC(=O)C(C)CC(=O)OCC2(CC1)C4(C)C31CO1 (centres undefined) | 31% (inactive)
CC(NNC(=S)N1CCCCCC1)c1cc2ccccc2cn1 (centres undefined) | 93% (active)
CC(C)C1=CC23CCC4C(C)(C(=O)O)CCCC4(C)C2CC1C1C(=O)C=CC(=O)C13 (centres undefined) | 82% (active)

Same assay, conditions: S. cerevisiae sgs1 mgt1 strain, at 50.0 µM (retest, dose inferred, filed as 5.0), stronger effect = higher value

SMILES | growth inhibition
Cc1ccc(O)c(C(c2cc(C)ccc2O)c2ccccc2Cl)c1 | 99% (active)
O=c1ssc(=Nc2ccc(Cl)cc2)n1-c1ccc(Cl)cc1 | 99% (active)
CC(=O)OC1CCC2(C)C(CCC3C4=CCC(C5COC(=O)C5)C4(C)CCC32)C1 (centres undefined) | 88% (active)
CCN(CC)CCCC(C)Nc1cc(F)cc2cccnc12 (centres undefined) | 75% (active)
CC1CN(CCCN2c3ccccc3Sc3ccc(Cl)cc32)C(C)(C)C1 (centres undefined) | 100% (active)
O=S(=O)(O)c1ccc2c(c1)C1C(C3C2C2(Cl)C(Cl)=C(Cl)C3(Cl)C2(Cl)Cl)C2(Cl)C(Cl)=C(Cl)C1(Cl)C2(Cl)Cl (centres undefined) | 77% (active)
OC(CN1CCC(c2ccccc2)CC1)c1ccc(Br)cc1 (centres undefined) | 64% (inactive)
CCOC(=O)/C(C#N)=C\c1cccc2ccccc12 | 75% (active)
COc1ccc2c(c1)CCC(N1CCCC(O)C1)C2 (centres undefined) | 98% (active)
COc1cccc(N2CCN(CC(O)COc3cc4c(c5c3CCCC5)CCCC4)CC2)c1 (centres undefined) | 95% (active)
CC(=O)Oc1ccc(Cl)cc1Cc1cc(Cl)ccc1OC(C)=O | 83% (active)
CC(O)c1c2c(cc3c1CC1(C3)Cc3cc4c(c(C(C)O)c3C1)CCC4)CCC2 (centres undefined) | 97% (active)
O=c1c2ccccc2nc(-c2ccccc2)n1NC(=S)Nc1ccc(Cl)cc1[N+](=O)[O-] | 15% (inactive)
O=C(CCCN1CCc2[nH]c3cc(F)ccc3c2C1)c1ccc(F)cc1 | 98% (active)
OC(C(=Nc1ccccc1)c1ccccc1)c1ccccc1 (centres undefined) | 98% (active)
N#CC1CCCC(Cc2ccccc2)(c2ccccc2)C1=O (centres undefined) | 95% (active)
CC(OC(=O)Nc1cccc(Cl)c1)c1ccccc1 (centres undefined) | 99% (active)
O=C(O)/C=C/c1c2ccccc2cc2ccccc12 | 97% (active)
Cc1c[nH]c2c(O)cc3c(c12)[C@H](CCl)CN3C(=O)c1cc2cc(NC(=O)Nc3ccc4[nH]c(C(=O)N5C[C@@H](CCl)c6c5cc(O)c5[nH]cc(C)c65)cc4c3)ccc2[nH]1 | 64% (inactive)
Cc1ccc(S(=O)(=O)OC(C=O)C(O)C(O)COC(c2ccccc2)(c2ccccc2)c2ccccc2)cc1 (centres undefined) | 95% (active)

SMILES | growth inhibition
COc1cc2c(cc1C(C)C)CCC1C(C)(C#N)CCCC21C (centres undefined) | -29% (inactive)
Fc1ccc(NC(=S)SCc2ccc(Cl)c(Cl)c2)c(F)c1 | 98% (active)
COC(=O)/C=C(\NC1CC(OC2C[C@](O)(C(C)=O)Cc3c(O)c4c(c(O)c32)C(=O)c2c(OC)cccc2C4=O)OC(C)C1O)C(=O)OC (some centres undefined) | 97% (active)
O=C1CSC(=S)N1c1ccc(F)cc1F | 78% (active)
CS(=O)(=O)OCCN(CCOS(C)(=O)=O)c1ccc(C=Nc2ccc3ccccc3c2)c(Cl)c1 | 14% (inactive)
CN(C)C(=O)Nc1ccc(Cc2ccc(NC(=O)N(C)C)cc2)cc1 | -8% (inactive)
O=c1c(Cl)c(Cl)c(=O)c2sc3cc(Cl)ccc3[nH]c1=2 | 46% (inactive)
O=S(=O)(O)C(O)c1ccc2ccc3cccc4ccc1c2c34 (centres undefined) | 92% (active)
N#Cc1cc([N+](=O)[O-])ccc1NC(=O)/C(=N/N)C(C(=O)c1ccc(Cl)c(Cl)c1)C1OC(=O)c2ccccc21 (centres undefined) | 18% (inactive)
O=C(Nc1ccc(Cl)c(Cl)c1Cl)Oc1c(Cl)c(Cl)c(Cl)c(Cl)c1Cl | 99% (active)
O=[N+]([O-])c1cc(Cl)cc2c1nc(NCCO)c1ccccc12 | 93% (active)
CCNc1nc(C(F)(F)F)nc2nc[nH]c12 | -5% (inactive)
CC1CCN(CCOC(=O)C(c2ccccc2)C2C=CCCC2)C1 (centres undefined) | 77% (active)
CCOC(=O)c1c(N)sc2c1CCCCC2 | 1% (inactive)
CC(C(O)Cc1ccccc1)N(C)N=Nc1ccc([N+](=O)[O-])cc1 (centres undefined) | 91% (active)
O=[N+]([O-])c1ccc(/C=c2\sc3scc(-c4ccc([N+](=O)[O-])cc4)[n+]3\c2=C/c2ccc([N+](=O)[O-])cc2)cc1 | 99% (active)
Oc1cc(C(c2ccccc2)c2ccccc2)c2ccccc2c1O | 1% (inactive)
CC1=CC2OC3CC4OC(=O)/C=C/C=C/C(C(C)O)OCC(=O)C(C)CC(=O)OCC2(CC1)C4(C)C31CO1 (centres undefined) | 98% (active)
CC(NNC(=S)N1CCCCCC1)c1cc2ccccc2cn1 (centres undefined) | 96% (active)
CC(C)C1=CC23CCC4C(C)(C(=O)O)CCCC4(C)C2CC1C1C(=O)C=CC(=O)C13 (centres undefined) | 97% (active)

From PubChem BioAssay (NCI)
